The text below walks through data of PubChem BioAssay (Tox21).

The nature of assay [1]: Nuclear factor erythroid 2-related factor 2/antioxidant responsive element (Nrf2/ARE) small molecule agonists: qHTS cell viability counter screen in human keratinocytes (AID 1919968; active means well fitted curve in the direction sought with a large enough effect in the repeat runs; an effect the other way counts as inactive or inconclusive; further: nearly all actives have a fitted effect of over 55% in size; further: potency means the concentration at half of the fitted maximal effect). The method, boiled down:
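Cytotoxicity was multiplexed with the Nrf2/ARE luciferase assay in the same wells. Stably transfected HaCaT keratinocytes were treated with test compounds for 23 h at 37 C. Cell viability was then measured by CellTiter-Fluor fluorescence.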
On the technique in general: In qHTS, concentration-response curves come from the screen itself.

Assay [2] in a line: Nuclear factor erythroid 2-related factor 2/antioxidant responsive element (Nrf2/ARE) small molecule agonists: luciferase reporter gene qHTS assay in human keratinocytes (AID 1919969). Further: nearly all actives have a fitted effect of over 35% in size. Further: potency means the concentration at half of the fitted maximal effect. For orientation: In a reporter assay the amount or activity of a reporter protein is the signal.
Assay [3] concerns the target Gonadotropin-releasing hormone receptor (Homo sapiens) (UniProt P30968). Kind of assay: Human gonadotropin-releasing hormone receptor (GnRHR) small molecule agonists, calcium flux assay in GnRHR-HEK293 cells (AID 1920063). Further: nearly all actives have a fitted effect of over 35% in size. The method, boiled down:
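Agonist activity was measured as intracellular calcium flux in HEK293 cells engineered to stably express human GnRHR. After dye loading for 1 hour at 37 C, compounds in DMSO were added and fluorescence was followed for 3 minutes.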

Assay [4] has as its target KiSS-1 receptor (Homo sapiens) (UniProt Q969F8). Put plainly: Human kisspeptin (KISS1R) small molecule agonists, calcium flux assay in KISS1R-HEK293 cells (AID 1920064; active means well fitted curve in the direction sought with a large enough effect in the repeat runs; an effect the other way counts as inactive or inconclusive). The method, boiled down: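 Agonist activity is monitored as intracellular calcium rise in engineered HEK293 cells carrying human KISS1R. Cells are dye-loaded for 1 h at 37 C before compound addition, and fluorescence is recorded for 3 min.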
A general note: A change in cytosolic calcium serves as a functional read-out for many receptors and channels.

Assay [5] in a line: G protein-coupled receptor (GPCR) small molecule agonists, calcium flux assay: HEK293 wild type cell line counter screen (AID 1920065). Further: potency means the concentration at half of the fitted maximal effect. The procedure, abridged:
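Seed cells, incubate 18 h (37 C, 5% CO2); add calcium dye, 1 h at 37 C; pin-transfer compounds, ATP control or DMSO; read fluorescence 480/540 nm each second for 3 min.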

Assay [6] is described as follows: cAMP Responsive Elements (CRE) small molecule agonists, cell-based qHTS assay (AID 1963590). The procedure, abridged: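 Cells carrying a CRE-driven beta-lactamase reporter (HEK 293T) are seeded, incubated overnight (18 h), and treated with test compounds for 3 h at 37 C; reporter activity is then detected with a FRET substrate after 2 h at room temperature.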
Assay [7] can be described thus: cAMP Responsive Elements (CRE) small molecule antagonists, cell-based qHTS assay (AID 1963591; active means well fitted inhibition curve with a large enough effect in the signal ratio in the repeat runs, not every such curve was filed as active; the % refers to the signal ratio; further: potency means the concentration at half of the fitted maximal effect). The procedure, abridged:
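Cells (CRE-bla HEK 293T, DMEM with 10% dialyzed FBS and 25 mM HEPES) are seeded and incubated 18 h. Compounds are added with NKH477 agonist at 0.25 uM final for 3 h, then FRET substrate for 2 h.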

For assay [8], the target named is Beta-2 adrenergic receptor (Homo sapiens) (UniProt P07550). Kind of assay: Adrenergic beta2 receptor (ADRB2) small molecule antagonists, cell-based qHTS assay (AID 1963592). Further: series mostly up to about 92 µM; nearly all actives have a fitted effect of over 50% in size. The procedure, abridged:
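Assay format: CHO-ADRB2 cells, 18-20hr seeding at 37C/5% CO2, then compound plus 1nM isoproterenol agonist mix for 0.5hr RT. Homogeneous time-resolved fluorescence cAMP detection after 1hr, expressed as 665/615 nm ratio.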

Assay [9] has the same target. Put plainly: Adrenergic beta2 receptor (ADRB2) small molecule agonists, cell-based qHTS assay (AID 1963593).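 Further: CHO cells stably overexpressing human ADRB2.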 The procedure, abridged:
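CHO cells stably over-expressing ADRB2 were plated overnight at 37C, then dosed with compounds plus a stimulation mix containing 100uM IBMX and 25uM Ro-20-1724 for 0.5hr at room temperature. cAMP was measured by HTRF competition, 1hr.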

Assay [10] addresses D(2) dopamine receptor (Homo sapiens) (UniProt P14416). Kind of assay: Dopamine D2 receptor (DRD2) small molecule agonists, cell-based qHTS assay (AID 1963594). Further: nearly all actives have a fitted effect of over 35% in size. The method, boiled down:
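cAMP accumulation in DRD2-HEK293 cells measured by HTRF after 1 h detection; compounds added 10 min before NKH477 (200nM […]) forskolin-analogue stimulation, 30 min at room temperature, with Ro20-1724 present at 0.1 mM final.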

Assay [11] shares this target. Kind of assay: Dopamine D2 receptor (DRD2) small molecule antagonists, cell-based qHTS assay (AID 1963595; active means well fitted inhibition curve with a large enough effect in the signal ratio in the repeat runs, with a control signal flat; the % refers to the signal ratio). The procedure, abridged: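 HTRF cAMP read-out at 665 and 620 nm emission (340 nm excitation). Antagonist mode: compounds were tested against 12 nM quinpirole in DRD2-HEK293 cells, with 200 nM NKH477 raising cAMP and 0.1 mM Ro20-1724 blocking its breakdown.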
Assay [12] can be described thus: p53 small molecule agonists, cell-based qHTS assay with human liver microsomes (AID 1963577). The method, boiled down:
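Fluorescence of the beta-lactamase reporter in p53RE-bla cells, detected with LiveBLAzer substrate (2 h, room temperature, dark), served as the read-out after 16 h compound exposure at 37 C with human liver microsomes and NADPH, each 0.5 mg/mL final.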

The nature of assay [13]: p53 small molecule agonists, cell-based qHTS assay with rat liver microsomes (AID 1963578). The method, boiled down: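 Cells carrying a p53 response element–beta-lactamase reporter were plated and rested 5 h, then dosed with compound in DMSO plus rat liver microsomes and NADPH, each at 0.5 mg/mL final. After 16 h at 37 C, LiveBLAzer substrate was added for 2 h.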
The nature of assay [14]: p53 small molecule agonists, cell-based qHTS assay with human liver microsomes: qHTS cell viability counter screen (AID 1963579). Further: nearly all actives have a fitted effect of over 45% in size. The procedure, abridged: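 Cytotoxicity counter screen: p53RE-bla, 4,000 cells/well; 5 h settle, 37 C/5% CO2; cpd + HLM 0.5 mg/mL + NADPH 0.5 mg/mL (final); 16 h, 37 C; CellTiter-Glo, 30 min RT, luminescence.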
Assay [15] is described as follows: p53 small molecule agonists, cell-based qHTS assay with rat liver microsomes: qHTS cell viability counter screen (AID 1963580). Further: nearly all actives have a fitted effect of over 45% in size. The procedure, abridged:
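Rat liver microsome (0.5 mg/mL final) and NADPH (0.5 mg/mL final) co-incubation with compounds for 16 h at 37 C on HCT-116 p53RE-bla cells; cytotoxicity taken from intracellular ATP luminescence.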

A short description of assay [16]: p53 small molecule agonists, cell-based qHTS assay: qHTS cell viability counter screen (AID 1963581). Further: nearly all actives have a fitted effect of over 45% in size. The method, boiled down:
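Viability was counter-screened in parallel with the p53 agonist reporter by measuring intracellular ATP luminescence in the same HCT-116 p53RE-bla wells after 16 h compound treatment at 37 C.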

Assay [17] concerns the target 5-hydroxytryptamine receptor 2A (Homo sapiens) (UniProt P28223). Put plainly: 5-hydroxytryptamine receptor 2A (HTR2A) small molecule antagonists, cell-based qHTS assay (AID 1963586). Further: nearly all actives have a fitted effect of over 45% in size. The procedure, abridged:
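CHO cells stably expressing human HTR2A were plated for 18 h at 37 C, then loaded with calcium dye for 1 h. Compounds were preincubated 5 min at room temperature before DOI (4 nM solution) was added. Kinetic fluorescence was read for 3 min.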

Assay [18] shares this target. Kind of assay: 5-hydroxytryptamine receptor 2A (HTR2A) small molecule agonists, cell-based qHTS assay (AID 1963587). Further: nearly all actives have a fitted effect of over 30% in size. The method, boiled down:
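Kinetic calcium-flux fluorescence (2 min, 1 sec intervals) after compound addition in agonist mode. HTR2A-CHO cells were cultured 18 h, then dye-loaded 1 h at 37 C.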

Assay [19] addresses Muscarinic acetylcholine receptor M1 (Homo sapiens) (UniProt P11229). Kind of assay: Cholinergic receptor muscarinic 1 (CHRM1) small molecule antagonists, cell-based qHTS assay (AID 1963588). Further: nearly all actives have a fitted effect of over 40% in size. The procedure, abridged:
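Compounds were tested at 15 concentrations in three independent runs. Dye-loaded CHRM1-CHO cells were exposed 5 min at room temperature before stimulation by acetylcholine added at 50nM. Intracellular calcium was read kinetically on FDSS for 3 min.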

The target is the same in assay [20]. Put plainly: Cholinergic receptor muscarinic 1 (CHRM1) small molecule agonists, cell-based qHTS assay (AID 1963589). Further: nearly all actives have a fitted effect of over 35% in size. The method, boiled down:
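Cells were plated and incubated 18 h at 37 C/5% CO2, loaded with calcium dye for 1 h at 37 C, then treated with compounds in DMSO. Fluorescence was recorded kinetically at 1 sec intervals.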

Values joined by “and” are separate entries in the source; they are usually repeats but may differ in a detail not shown here. Identical values can stand only once. Inconclusive results are not listed. The source holds several records for some structures; these can differ, active in one and inactive in another. Active and inactive are the calls of the source. Unless noted, the call rests on the fitted dose curve.

Sequence of D(2) dopamine receptor (Homo sapiens) (P14416 whole entry, looked up): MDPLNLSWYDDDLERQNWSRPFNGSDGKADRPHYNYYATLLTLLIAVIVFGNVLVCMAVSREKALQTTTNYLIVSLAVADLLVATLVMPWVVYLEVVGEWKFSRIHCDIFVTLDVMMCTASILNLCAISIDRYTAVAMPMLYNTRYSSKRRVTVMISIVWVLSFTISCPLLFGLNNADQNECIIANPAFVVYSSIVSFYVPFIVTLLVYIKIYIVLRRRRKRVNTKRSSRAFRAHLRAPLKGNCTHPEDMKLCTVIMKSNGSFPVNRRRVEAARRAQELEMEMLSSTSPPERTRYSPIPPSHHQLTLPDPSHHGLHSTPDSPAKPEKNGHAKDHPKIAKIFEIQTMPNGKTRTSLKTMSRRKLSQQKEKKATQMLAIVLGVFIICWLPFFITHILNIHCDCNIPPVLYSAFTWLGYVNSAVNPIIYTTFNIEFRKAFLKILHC
Sequence of Muscarinic acetylcholine receptor M1 (Homo sapiens) (P11229 whole entry, looked up): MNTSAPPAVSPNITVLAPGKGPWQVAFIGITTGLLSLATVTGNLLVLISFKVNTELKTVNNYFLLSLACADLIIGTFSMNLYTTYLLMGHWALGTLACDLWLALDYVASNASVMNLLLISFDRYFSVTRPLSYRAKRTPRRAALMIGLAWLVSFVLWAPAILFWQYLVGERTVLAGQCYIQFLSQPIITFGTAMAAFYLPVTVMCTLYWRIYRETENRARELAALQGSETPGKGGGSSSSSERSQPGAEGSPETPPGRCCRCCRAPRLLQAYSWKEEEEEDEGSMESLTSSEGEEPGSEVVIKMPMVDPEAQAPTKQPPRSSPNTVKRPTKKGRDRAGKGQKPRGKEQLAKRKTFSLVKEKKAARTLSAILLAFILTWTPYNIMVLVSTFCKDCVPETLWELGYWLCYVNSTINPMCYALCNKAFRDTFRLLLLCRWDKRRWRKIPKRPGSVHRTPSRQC
Sequence of 5-hydroxytryptamine receptor 2A (Homo sapiens) (P28223 whole entry, looked up): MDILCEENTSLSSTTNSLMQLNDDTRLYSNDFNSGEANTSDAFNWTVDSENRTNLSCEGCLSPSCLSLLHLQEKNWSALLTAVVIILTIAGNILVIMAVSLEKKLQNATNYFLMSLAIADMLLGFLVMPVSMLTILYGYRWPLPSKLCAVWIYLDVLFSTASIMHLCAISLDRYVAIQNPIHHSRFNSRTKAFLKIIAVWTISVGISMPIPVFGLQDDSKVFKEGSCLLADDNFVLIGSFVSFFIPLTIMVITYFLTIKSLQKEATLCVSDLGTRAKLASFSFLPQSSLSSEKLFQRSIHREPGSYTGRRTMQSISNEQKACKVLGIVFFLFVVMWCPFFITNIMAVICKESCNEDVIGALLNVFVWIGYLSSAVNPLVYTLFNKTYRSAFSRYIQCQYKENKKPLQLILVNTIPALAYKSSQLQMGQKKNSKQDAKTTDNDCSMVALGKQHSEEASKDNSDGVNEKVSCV
Sequence of Gonadotropin-releasing hormone receptor (Homo sapiens) (P30968 whole entry, looked up): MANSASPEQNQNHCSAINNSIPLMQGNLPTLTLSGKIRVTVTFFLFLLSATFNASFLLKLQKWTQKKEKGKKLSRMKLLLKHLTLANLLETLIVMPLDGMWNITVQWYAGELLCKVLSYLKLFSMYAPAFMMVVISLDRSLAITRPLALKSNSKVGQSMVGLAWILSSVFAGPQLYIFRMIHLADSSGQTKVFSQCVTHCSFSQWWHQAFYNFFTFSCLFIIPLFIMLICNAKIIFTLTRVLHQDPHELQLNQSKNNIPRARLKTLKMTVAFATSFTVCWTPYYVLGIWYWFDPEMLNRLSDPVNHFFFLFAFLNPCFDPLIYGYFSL
Sequence of KiSS-1 receptor (Homo sapiens) (Q969F8 whole entry, looked up): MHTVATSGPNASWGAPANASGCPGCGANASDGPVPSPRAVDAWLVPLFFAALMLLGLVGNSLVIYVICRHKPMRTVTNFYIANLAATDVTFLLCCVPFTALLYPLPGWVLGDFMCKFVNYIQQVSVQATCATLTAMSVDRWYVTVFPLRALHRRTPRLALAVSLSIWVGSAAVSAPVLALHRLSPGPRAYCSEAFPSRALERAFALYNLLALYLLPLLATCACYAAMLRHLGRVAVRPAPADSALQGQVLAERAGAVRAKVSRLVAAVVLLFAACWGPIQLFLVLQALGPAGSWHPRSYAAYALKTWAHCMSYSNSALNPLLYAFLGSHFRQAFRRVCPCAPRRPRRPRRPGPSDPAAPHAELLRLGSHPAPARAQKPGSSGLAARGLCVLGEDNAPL
Sequence of Beta-2 adrenergic receptor (Homo sapiens) (P07550 whole entry, looked up): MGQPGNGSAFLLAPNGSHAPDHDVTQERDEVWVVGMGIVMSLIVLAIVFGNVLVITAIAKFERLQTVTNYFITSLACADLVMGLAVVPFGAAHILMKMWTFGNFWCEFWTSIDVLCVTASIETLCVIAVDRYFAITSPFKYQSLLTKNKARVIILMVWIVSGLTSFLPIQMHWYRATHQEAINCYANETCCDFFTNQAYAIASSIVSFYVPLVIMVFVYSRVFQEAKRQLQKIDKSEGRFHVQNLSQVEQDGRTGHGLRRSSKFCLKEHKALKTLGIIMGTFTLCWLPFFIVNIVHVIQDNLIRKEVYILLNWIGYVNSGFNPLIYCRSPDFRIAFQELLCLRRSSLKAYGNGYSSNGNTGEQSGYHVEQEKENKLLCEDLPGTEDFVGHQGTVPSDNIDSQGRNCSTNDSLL

Take `CCN(CC)C(=S)SSC(=S)N(CC)CC`: the Potency in [1] is 96.9 nM (active) and 99.2 nM (active) and 29.8 µM (active); in [5], “inactive and 25.1 µM (active)”; in assay [7] it was 1.19 µM (active). The Potency entry in assay [2], in assay [3], in assay [4], in [6], in assay [8] and in assay [9] was “inactive” in each case. Besides, the Potency entry in [10] and in assay [11] was “inactive” each time.
For the compound `C#C[C@]1(O)CC[C@H]2[C@@H]3CCc4cc(OC)ccc4[C@H]3CC[C@@]21C`, the Potency entry in assay [1], in assay [3], in [4], in [12], in assay [13] and in [14] was “inactive” each time. The Potency result in [15], in assay [16], in assay [6], in [7], in [8] and in [10] was “inactive” throughout. Further, the Potency result in [11] was “inactive”. In assay [2], the Potency was 54.5 µM (active) and 26.6 µM (active).
`CCCCC(=O)O`: the Potency result in assay [1], in assay [2], in assay [3], in assay [4], in assay [12] and in assay [13] was “inactive” in each case. Also, the Potency entry in assay [14], in [15], in [17], in assay [18], in assay [19] and in assay [20] was “inactive” each time. Further, the Potency result in assay [7], in assay [8] and in [9] was “inactive” each time.
As to `CN(C)CCOCCN(C)C`, the Potency entry in assay [1], in assay [2], in assay [3], in assay [4], in assay [12] and in assay [13] was “inactive” throughout. Besides, the Potency result in [14], in assay [15], in assay [16], in assay [17], in [19] and in [20] was “inactive” in each case. Also, the Potency result in assay [6], in [7], in assay [8], in [9], in assay [10] and in [11] was “inactive” throughout.
As to `CCCCOC(=O)COc1ccc(Cl)cc1Cl`, the Potency entry in [1], in assay [3], in assay [4], in assay [12], in assay [13] and in assay [14] was “inactive” in each case. Besides, the Potency result in assay [15], in assay [16], in assay [17], in assay [18], in assay [19] and in [20] was “inactive” throughout. In addition, the Potency entry in assay [6], in assay [7], in assay [8], in assay [9], in [10] and in assay [11] was “inactive” throughout. For the same compound, the Potency in [2] is 69.4 µM (active) and inactive.
As for `CCc1cccc(O)c1`, the Potency result in assay [1], in assay [2], in [3], in assay [4], in assay [12] and in [13] was “inactive” throughout. Moreover, the Potency entry in assay [14], in [15], in assay [16], in [17], in assay [18] and in [19] was “inactive” throughout. The Potency entry in assay [20], in assay [6], in assay [7], in assay [8], in assay [9] and in assay [10] was “inactive” each time. Besides, in assay [11], the Potency entry was “inactive”.
Regarding `Cc1cc(C2(c3cc(C)c(O)cc3C)OS(=O)(=O)c3ccccc32)c(C)cc1O`, the Potency in [1] was 21.7 µM (active) and 19.3 µM (active). Besides, the Potency entry in assay [2], in assay [3], in [4], in assay [12], in assay [13] and in [14] was “inactive” in each case. Besides, the Potency entry in [15], in [16], in assay [17], in assay [18], in assay [19] and in assay [20] was “inactive” in each case. The Potency entry in assay [6], in assay [7], in assay [8] and in [9] was “inactive” throughout.
With `CCCCCCCCCCCCS`, the Potency entry in assay [1], in assay [2], in assay [3], in assay [4], in [12] and in assay [13] was “inactive” throughout. The Potency entry in [14], in assay [15], in assay [16], in assay [17], in assay [18] and in assay [19] was “inactive” in each case. The Potency entry in [20], in [6], in assay [7], in assay [9], in assay [10] and in assay [11] was “inactive” each time.
